Assay results published in publication PMC4336329 (PLoS ONE, 2015).
Out of some 310,000 compounds screened, about 14,000 (4.5%) showed an effect of 50% or more. Effects have a minus sign here. This is one part of a sample in which strong results are shown more often than they occur.

Biological target: human ether-à-go-go-related gene (hERG) potassium channel (human, UniProt Q12809)
Test: primary screen, population patch clamp on CHO cells stably expressing hERG; higher = less effect of the substance
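Note: peak tail current of the secondary pulse compared with the same well before compound.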

Sequence of human ether-à-go-go-related gene (hERG) potassium channel (Q12809 whole entry, looked up): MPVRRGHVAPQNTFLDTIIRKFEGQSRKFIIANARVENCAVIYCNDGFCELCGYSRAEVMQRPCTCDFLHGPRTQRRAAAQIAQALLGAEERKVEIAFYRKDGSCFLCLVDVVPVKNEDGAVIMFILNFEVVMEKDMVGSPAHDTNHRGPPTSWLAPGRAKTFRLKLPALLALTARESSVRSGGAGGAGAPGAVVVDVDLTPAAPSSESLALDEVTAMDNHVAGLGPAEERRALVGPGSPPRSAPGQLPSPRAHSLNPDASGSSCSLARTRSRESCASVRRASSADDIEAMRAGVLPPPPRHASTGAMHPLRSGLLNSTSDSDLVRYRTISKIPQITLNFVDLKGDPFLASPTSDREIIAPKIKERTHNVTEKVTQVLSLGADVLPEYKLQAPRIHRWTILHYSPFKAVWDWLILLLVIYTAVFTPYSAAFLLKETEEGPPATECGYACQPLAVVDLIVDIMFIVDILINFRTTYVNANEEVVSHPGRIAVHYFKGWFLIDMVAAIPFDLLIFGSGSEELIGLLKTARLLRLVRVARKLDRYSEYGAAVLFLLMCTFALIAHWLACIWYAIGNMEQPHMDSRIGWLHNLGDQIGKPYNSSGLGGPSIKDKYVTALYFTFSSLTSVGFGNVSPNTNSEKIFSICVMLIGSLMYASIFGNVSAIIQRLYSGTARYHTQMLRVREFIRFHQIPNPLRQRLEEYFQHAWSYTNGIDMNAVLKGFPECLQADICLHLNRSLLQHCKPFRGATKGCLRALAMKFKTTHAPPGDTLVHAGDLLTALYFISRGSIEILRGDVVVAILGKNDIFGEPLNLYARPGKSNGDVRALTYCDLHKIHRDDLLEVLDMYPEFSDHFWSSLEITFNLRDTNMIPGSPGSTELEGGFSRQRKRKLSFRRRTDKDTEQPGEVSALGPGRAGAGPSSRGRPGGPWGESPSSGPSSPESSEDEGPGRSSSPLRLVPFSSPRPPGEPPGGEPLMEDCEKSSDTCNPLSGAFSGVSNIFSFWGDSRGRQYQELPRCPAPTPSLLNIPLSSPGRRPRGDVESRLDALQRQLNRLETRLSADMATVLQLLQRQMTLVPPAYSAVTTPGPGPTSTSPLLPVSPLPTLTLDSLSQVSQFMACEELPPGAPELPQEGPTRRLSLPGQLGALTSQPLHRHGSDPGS

Compound | hERG current change (%, negative = inhibition) at 10uM [%]
CNS(=O)(=O)c1ccc(NC(=S)Nc2ccc3c(c2)OCO3)cc1 | 8.16
CC1CCCN(C(=O)Cn2c3ccccc3c3nc4n(c(=O)c32)CCS4)C1 (centres unmarked) | -3.59
O=C(COc1ccc(Cl)cc1Br)NC(=O)NCc1ccccc1 | 13.3
O=C(C1=COCCO1)N1CCN(C(c2ccccc2)c2ccccc2)CC1 | -7.48
Cc1ccc(N2CCN(C(=O)c3ccccc3F)CC2)c(C)c1 | -8.81
CN1CCN(c2ccccc2NC(=O)c2cccc([N+](=O)[O-])c2)CC1 | -80.1
CCOC(=O)C1(Cc2ccc(OC)cc2)CCN(C(=O)CCc2cnccn2)CC1 | -7.37
CCC1CCCCN1CCCNC(=O)Cn1ncc2c(C)n(Cc3ccccc3Cl)c(C)c2c1=O (centres unmarked) | -14.6
CCOC(=O)c1c(C)n(C)c2cc(Br)c(C)cc12 | 23.3
CC(=O)C(=Nc1cccc(Cl)c1)NNc1ccccc1C | 8.82
O=C(c1cc(COc2ccc(F)cc2F)on1)N1CCN(C(=O)c2ccco2)CC1 | -57.3
CCOC(=O)c1cnc2c(ccc3ccccc32)c1NCCO | -26.4
COc1ccccc1CC(=O)NC1CCN(Cc2ccccc2)CC1 | 1.52
Cn1c(=O)c2ccccc2n(CC(=O)NC2CCCC2)c1=O | 9.82
CCOC(=O)C1(CCOc2ccccc2)CCN(Cc2cc(OC)cc(OC)c2)CC1 | -79.8
CCOc1cccc(CN(C)CC2CCCN(CCc3ccc(Cl)cc3)C2)c1O (centres unmarked) | -69.7
COc1ccc(S(=O)(=O)NCc2cccnc2)cc1NC(=O)c1ccc(Cl)cc1 | -52.2
COCCC(=O)N1CCC(Oc2ccc(C(=O)NCCSC)cc2)CC1 | 13.6
Cc1cccn2c(CN3CCCC(c4ccccc4)C3)c(C(=O)N3CCOCC3)nc12 (centres unmarked) | -68.7
O=C(Nc1ccnn1C1CCN(Cc2ccccn2)CC1)c1cccc(F)c1 | -7.3
O=C(O)C(=O)O.O=C(c1ccco1)N1CCN(S(=O)(=O)c2ccc([N+](=O)[O-])cc2)CC1 | -39.8
COc1ccc(C(=O)NC(=S)N2CCN(c3ccc([N+](=O)[O-])cc3)CC2)cc1 | -49.2

Compound | hERG current change (%, negative = inhibition) at 10uM [%]
C/C(=N/NS(=O)(=O)c1cc(C)ccc1C)c1ccncc1 | 11
COc1ccc(CCN(C)CC(O)COC(c2ccc(F)cc2)c2ccc(F)cc2)cc1OC (centres unmarked) | -79.2
CCc1ccc(C(=O)Nc2cccc(-c3nn[nH]n3)c2)s1 | 16.9
COc1ccc(-c2nnn(-c3cc(Cl)cc(Cl)c3)c2N)cc1 | 18.3
CC1CCC(C(=O)c2c(O)c3ccccc3oc2=O)CC1 (centres unmarked) | 15.9
CCOc1ccc(/C=N/NC(=O)c2cc(-c3cccn3C)n[nH]2)cc1 | 5.27
CCOc1ccccc1-n1c(SCC(=O)Nc2ccccc2C(=O)O)nc2ccccc2c1=O | 8.39
Cc1cc(N2CCN(c3ccc(F)cc3)CC2)n2ncnc2n1 | -57.6
O=C(NCc1ccccc1)C1=C[C@@H](c2ccc(Br)cc2)C[C@@H](OCCCCO)O1 | -36.8
O=C(c1ccco1)N1CCN(c2nc(-c3ccc(F)cc3)cs2)CC1 | -34.9
Cc1cc(C)c(S(=O)(=O)c2ccccc2C)c(OCCN(C)C)n1 | -20.2
COc1ccc(/C=C2/C(=O)N=C(N)N2C)cc1OC | 7.3
O=C(CCS(=O)(=O)c1ccc(Cl)cc1)N1CCN(c2ccccc2F)CC1 | -12.2
Cc1ccc(C(=O)NCC(=O)OCC(=O)c2c(N)n(C)c(=O)n(C)c2=O)s1 | 9.14
Cc1ccc2c(c1)c1c(n2CC(O)CN2CCCCC2C)CCCC1 (centres unmarked) | -42.6
CCCn1c(C(Cc2ccccc2)NC(=O)COC)nc2ccccc21 (centres unmarked) | 2.2
Cc1ncc2c(c1OC(=O)c1ccc([N+](=O)[O-])cc1)COC(C)(C)OC2 | -65.8
CC(C)(C)C1CCC(=NOC(=O)c2ccc(F)cc2)CC1 (centres unmarked) | 15.7
O=P(O)(CCc1ccccn1)CN1CCCCC1 | -67.6
Cc1nnc(SCC(=O)Nc2cccc(Cl)c2)n1CC1CCCO1 (centres unmarked) | -7.41
Cc1ccc(SCC(=O)OC(C)C(=O)NCc2ccccc2)cc1 (centres unmarked) | -1.8
CN(C)S(=O)(=O)N1CCC(Oc2cccc(C(=O)NC3CCOC3)c2)CC1 (centres unmarked) | 2.63

Compound | hERG current change (%, negative = inhibition) at 10uM [%]
COC(=O)C1=C(O)/C(=C\c2ccc(OCC(=O)Nc3ccccc3OC)cc2)N=C1C | 0.751
COC(=O)c1ccc(OC)cc1OCC(=O)N1CCN(c2ccc(F)cc2)CC1 | -33
Cc1cc(Cn2nc(-c3ccccc3)cc2C(=O)NCc2cccc(C(F)(F)F)c2)on1 | 10.8
O=c1cc(CO)oc(C(Nc2ccccn2)c2ccc(F)cc2)c1O (centres unmarked) | 9.87
Cc1nc(SCC(=O)NC2CC2)c2c(C)c(C)sc2n1 | 6.21
CC(=O)c1ccc(NC(=O)C2C3CCC(C3)C2C(=O)O)cc1 (centres unmarked) | 17.8
COc1ccc(S(=O)(=O)N2CCC(C(=O)NCc3ccco3)CC2)cc1C | 8.26
Cc1ccc(CNC(=S)Nc2ccc(C)c([N+](=O)[O-])c2)cc1 | 17.5
O=C(Nc1ccnn1C1CCN(Cc2ccc(OC(F)F)cc2)CC1)C1CCCC1 | -75.3
Cc1ccc(CNC(=O)C2CCN(c3nn4c(=O)cc(C)nc4s3)CC2)cc1 | -41.9
Nc1cccc2c1C(=O)N(CCOc1ccccc1F)C2=O | 20.2
COc1ccc(/C=N/NC(=O)c2c(C)n(C)c3ccc(OC)cc23)c(OC)c1 | -14.3
COc1ccccc1CCNC(=O)C(C)n1nc(C)c2c(C)n(-c3ccccc3)nc2c1=O (centres unmarked) | -12.3
CNC(=O)c1cc2c(=O)n3cccc(C)c3nc2n(C(C)C)c1=N | -77.3
Cc1cccc(Nc2nc(N)c([N+](=O)[O-])c(N3CCN(C)CC3)n2)c1 | -48
Cc1ccc(C2=NS(=O)(=O)N(C)C(C(=O)NCc3ccc(F)cc3)=C2)cc1 | -28.4
CS(=O)(=O)Nc1ccccc1C(=O)N1CCOCC1 | 16.4
COc1ccc(C(=O)N2CCN(c3cccc(Cl)c3)CC2)c(OC)c1 | -44.6
Cc1cc(C)c(NC(=S)N(CCc2ccncc2)C(C)C)c(C)c1 | -8.82
CC(C)(C)c1nc2ccc(NS(=O)(=O)c3ccc(F)c(F)c3F)cc2[nH]1 | 10.6
CC1CCCN(CCOCCOc2ccc(Br)cc2Cl)C1.O=C(O)C(=O)O (centres unmarked) | -71
